Reference: PubChem BioAssay AID1159580 (chemical genetic matrix, 2015)
Values joined by “and” are separate entries in the source; they are usually repeats but may differ in a detail not shown here. Equal entries are not always repeated. Screen size: about 5,500 compounds; about 2,000 (36%) were called active. Inconclusive results (about 18%) are left out. No stated cut-off is given here; in the data, active means normalized growth mostly below about 0.91 (no sharp cut-off); inconclusive means no clear call, values can overlap the other calls; inactive means mostly above about 0.92. The list shows a part of the results.

Experiment: chemical genetic growth profiling, strain panel (AID 1159580);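 further: tested at 20 µM; growth read once vehicle control cultures reached saturation at 30 °C; 1 = growth at the plate median or of vehicle wells; lower values mean less growth of the strain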
Conditions: S. cerevisiae deletion strains, growth OD

Measured: normalized growth

CCn1cc(C(=O)O)c(=O)c2cc(F)c(N3CCNCC3)nc21
inactive: locus YAL013W, strain DEP1, hits give low values 1.01 | locus YAL021C, strain ccr4, hits give low values 0.939 | locus YAL026C, strain drs2, hits give low values 0.985 | locus YAL030W, strain snc1, hits give low values 0.982 | locus YBL061C, strain skt5, hits give low values 0.991 | locus YBR009C, strain hhf1, hits give low values 0.992 | locus YBR021W, strain FUR4, hits give low values 1.01 | locus YBR023C, strain chs3, hits give low values 0.983 | locus YBR171W, strain sec66, hits give low values 0.984 | locus YBR229C, strain ROT2, hits give low values 1.01 | locus YBR231C, strain swc5, hits give low values 0.998 | locus YBR279W, strain paf1, hits give low values 0.982 | locus YCL011C, strain gbp2, hits give low values 0.987 | locus YCL016C, strain dcc1, hits give low values 0.986 | locus YCL029C, strain bik1, hits give low values 1 | locus YCL061C, strain MRC1, hits give low values 0.987 | locus YCL069W, strain vba3, hits give low values 0.97 | locus YCR088W, strain abp1, hits give low values 0.982 | locus YDL005C, strain med2, hits give low values 0.978 | locus YDL035C, strain GPR1, hits give low values 1.02 | locus YDL040C, strain nat1, hits give low values 0.983 | locus YDL074C, strain BRE1, hits give low values 1 | locus YDL101C, strain DUN1, hits give low values 1.01 | locus YDL134C, strain PPH21, hits give low values 1.03 | locus YDL185W, strain tfp1, hits give low values 1.03 | locus YDL192W, strain arf1, hits give low values 1.02 | locus YDR001C, strain nth1, hits give low values 0.978 | locus YDR069C, strain doa4, hits give low values 0.982 | locus YDR101C, strain arx1, hits give low values 1 | locus YDR137W, strain rgp1, hits give low values 0.939 | locus YDR159W, strain sac3, hits give low values 0.962 | locus YDR162C, strain NBP2, hits give low values 1.02 | locus YDR195W, strain ref2 0.97 | locus YDR297W, strain sur2, hits give low values 0.971 | locus YDR318W, strain mcm21, hits give low values 1.02 | locus YDR334W, strain swr1, hits give low values 0.974 | locus YDR335W, strain msn5, hits give low values 0.979 | locus YDR388W, hits give low values 1.01 | locus YDR392W, strain spt3, hits give low values 0.946 | locus YDR502C, strain sam2, hits give low values 1.01 | locus YEL003W, strain gim4, hits give low values 0.985 | locus YEL037C, strain rad23, hits give low values 0.975 | locus YEL061C, strain CIN8 (second series), hits give low values 0.979 | locus YEL061C, strain CIN8, hits give low values 1.01 | locus YER015W, strain faa2, hits give low values 0.982 | locus YER016W, strain bim1, hits give low values 0.984 | locus YER110C, hits give low values 1.02 | locus YER111C, strain swi4, hits give low values 0.985 | locus YER155C, strain BEM2 (second series), hits give low values 0.956 | locus YER155C, strain BEM2, hits give low values 1.01 | locus YER167W, strain BCK2, hits give low values 1.03 | locus YFR010W, strain ubp6, hits give low values 0.984 | locus YGL078C, strain dbp3, hits give low values 1.01 | locus YGL086W, strain mad1, hits give low values 1.01 | locus YGL167C, strain pmr1, hits give low values 0.976 | locus YGL173C, strain kem1, hits give low values 0.98 | locus YGL227W, strain vid30, hits give low values 0.987 | locus YGL240W, strain doc1, hits give low values 0.975 | locus YGL248W, strain PDE1, hits give low values 1.01 | locus YGL253W, strain hxk2, hits give low values 0.994 | locus YGR135W, strain pre9, hits give low values 1.03 | locus YGR252W, strain gcn5, hits give low values 1.01 | locus YHR013C, strain ard1, hits give low values 0.966 | locus YHR027C, strain rpn1, hits give low values 0.994 | locus YHR030C, strain SLT2, hits give low values 1.01 | locus YHR079C, strain IRE1 (second series), hits give low values 1.01 | locus YHR079C, strain IRE1, hits give low values 1.03 | locus YHR094C, strain hxt1, hits give low values 1.02 | locus YHR129C, strain ARP1, hits give low values 1.01 | locus YHR142W, strain chs7, hits give low values 0.984 | locus YHR200W, strain rpn10, hits give low values 1.01 | locus YIL066C, strain RNR3, hits give low values 1.02 | locus YIL073C, strain SPO22, hits give low values 1.08 | locus YIL125W, strain kgd1, hits give low values 1.01 | locus YIR030C, strain dcg1, hits give low values 1.01 | locus YJL092W, strain hpr5, hits give low values 0.991 | locus YJL095W, strain BCK1 (second series), hits give low values 0.985 | locus YJL095W, strain BCK1, hits give low values 1 and 1.04 | locus YJL115W, strain asf1, hits give low values 0.963 | locus YJL129C, strain trk1, hits give low values 0.943 | locus YJL134W, strain LCB3, hits give low values 1 | locus YJL154C, strain vps35, hits give low values 0.961 | locus YJL164C, strain tpk1, hits give low values 0.992 | locus YJL166W, strain qcr8, hits give low values 0.981 | locus YJL168C, strain set2, hits give low values 1.01 | locus YJL187C, strain SWE1 (second series), hits give low values 1 | locus YJL187C, strain SWE1, hits give low values 0.981 | locus YJR043C, strain POL32, hits give low values 0.992
